From PubChem BioAssay
ATXN viability = cell viability loss in ATXN counter-screen; Potency, µM (top dose mostly 56.7 µM), hits mostly cytotoxic; AID 651635; 400,000 compounds, 0.49% hits; S2 cells (HEK-293 line with an ATXN2-luciferase reporter) viability, CellTiter-Fluor protease fluorescence, 24 h; further: nearly all actives have a fitted effect of over 40% in size
ATXN2 expr inh = ATXN2 expression inhibition | Potency, µM (series often up to 57 µM), inactives show at the highest dose activity change, negative = inhibition, actives largely listed as inhibitors | AID 1745845 | HEK-293 ATXN2-luciferase reporter, luminescence, 24 h | 360,000 compounds, 0.72% hits; further: on the % scale 0 is the no-effect control and ±100 the full control effect; nearly all actives have a fitted effect of over 55% in size
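qHTS (up to 57 uM final) was run with 24 h compound exposure of reporter cells at 37 °C. Each well was multiplexed: SteadyGlo luminescence measured ATXN2-luciferase expression after a fluorogenic Gly-Phe-AFC viability readout (25 uM final).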
TDP1 cell noCPT = qHTS for Inhibitors of human tyrosyl-DNA phosphodiesterase 1 (TDP1): qHTS in cells in absence of CPT; DT40 Tdp1-/- hTDP1 cells, no CPT, ATP luminescence, 48 h; Potency, µM (highest dose often 46.2 µM), for the others: at the top dose activity change, negative = growth inhibition, actives largely listed as inhibitors; 420,000 compounds, 15% hits; further: on the % scale 0 is the no-effect control and ±100 the full control effect; nearly all actives have a fitted effect of over 55% in size
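No-CPT arm: Tdp1-/-;hTDP1 DT40 cells (400/well) plus compounds, incubated ≥48 hr at 37 °C. Readout CellTiter-Glo luminescence.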
HepG2 viability = HepG2 cytotoxicity, counter-screen for TGF-b inhibitors. 410,000 compounds, 0.76% hits. HepG2 CAGA-GFP viability, ATP luminescence, 18 h. Potency, µM (titrated, usually from 46.1 µM), for inactives: at the top dose activity change, negative = cytotoxicity, actives largely listed as cytotoxic
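CellTiter-Glo luminescence gave cytotoxicity after 18 hours at 37 degrees C. The cells were HepG2 CAGA-GFP in 1% FBS DMEM, stimulated with 500 pg/mL TGF-beta after compound addition. %Activity was normalised to no-cell wells (complete cell-killing) and DMSO (no toxicity), and curves were fitted and classified.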
TGFb inhibitor = blocks TGF-b signaling. HepG2 CAGA-GFP TGF-b/SMAD3 reporter, GFP fluorescence, 18 h; TGF-beta stimulated, 500 pg/mL final. Potency, µM (series often up to 46.1 µM), without a hit: top-dose activity, negative = inhibition, hits mostly inhibitors. 410,000 compounds, 1.2% hits; further: on the % scale 0 is the no-effect control and ±100 the full control effect; nearly all actives have a fitted effect of over 65% in size
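TGF-beta reporter screen: HEPG2 CAGA-GFP, 1% FBS, 500 pg/mL TGF-beta final, 18 h; per-cell GFP summed per well; curves fitted and categorized by class.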
TDP1 cell CPT = growth inhibition of DT40 Tdp1-/-;hTDP1 cells with camptothecin (screen for TDP1 inhibitors) | chicken DT40 Tdp1-/-;hTDP1 cells + 20 nM CPT, ATP luminescence, 48 h | Potency, µM (top dose mostly 46.2 µM), for the others: at the highest dose activity change, negative = growth inhibition, actives largely listed as inhibitors | 420,000 compounds, 12% hits | AID 686979; further: on the % scale 0 is the no-effect control and ±100 the full control effect; nearly all actives have a fitted effect of over 55% in size
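Chicken DT40 Tdp1-/- cells complemented with human TDP1, 400 cells/well, exposed to compounds plus 20 nM camptothecin for at least 48 h at 37 C; viability read as ATP content by CellTiter-Glo luminescence.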
Numbers without * were called inactive; i = inactive; ? = inconclusive; . = no result given. An excerpt weighted towards active compounds, which were near 17% of everything screened. The call rests on the fitted dose curve; in most records, active means well fitted curve in the direction sought with a large enough effect; inconclusive means small, poorly fitted or top-dose-only effect, or another doubt; inactive means no such curve, though single readings can be large; an effect the other way counts as inactive or inconclusive. Potency means the concentration at half of the fitted maximal effect.

SMILES	ATXN viability	ATXN2 expr inh	TDP1 cell noCPT	HepG2 viability	TGFb inhibitor	TDP1 cell CPT
CCOC(=O)c1cc2sccc2n1CC(=O)O	i	-4%	1%	-12%	8%	-2%
O=C(Cn1c(=O)[nH]c2ccsc2c1=O)N1CCN(c2ccc(F)cc2)CC1	i	-1%	?	-12%	-1%	-24%
Cc1nc2c(F)c(F)c(C(F)(F)F)c(F)c2[nH]1	i	-14%	21µM*	-30%	-9%	?
COc1ccc(-c2nc3ccccn3c2NCc2ccc3c(c2)OCO3)cc1	i	18%	?	-34%	3%	-27%
CCN(CC(=O)Nc1sc2c(c1C#N)CCCC2)Cc1nc2ccccc2c(=O)[nH]1	i	-15%	-9%	-23%	-3%	1%
CC(C)c1ccc(C(=O)N2CCCC(c3cc(C(=O)Nc4ccc5c(c4)OCO5)no3)C2)cc1 (centres undefined)	i	-4%	21µM*	5%	-3%	?
CCc1ccc(-c2cc(C)no2)cc1S(=O)(=O)N1CCN(c2ccccc2F)CC1	i	16%	-10%	-8%	-8%	?
CC(C)Oc1ccc(CN2CCCC(CO)(Cc3ccccc3)C2)cc1CO (centres undefined)	i	0%	?	-20%	0%	29µM*
COc1ccc(OCCSc2nc(C)nc3ccccc23)cc1	i	2%	?	-17%	-23%	?
Cn1c(N2CCN(C(c3ccccc3)c3ccccc3)CC2)nc2c1c(=O)[nH]c(=O)n2C	i	3%	18µM*	3%	0%	21µM*
O=C(CSc1nncs1)NCc1ccc(F)cc1	i	15%	-11%	8%	0%	20%
COCCN1Cc2cc3cc(C)ccc3nc2SC1=Nc1ccc(OC)cc1	i	-9%	?	-18%	-2%	?
CCNC(=O)CN(c1ccc(Br)c(C)c1)S(C)(=O)=O	?	-21%	0%	4%	8%	12%
COc1cc(NC(=O)c2cc3c(=O)n(Cc4ccco4)ccc3nc2C)cc(OC)c1OC	.	.	0%	-1%	0%	8%
CCOc1ccc(/C=C/c2ccc3ccccc3n2)cc1OCC	.	.	2.5µM*	-9%	-2%	2.8µM*
Cc1ccc(O)c(-c2cc(-c3ccccc3C)[nH]n2)c1	?	2%	?	11µM*	?	?
Cc1nn(Cc2ccccc2)c(Cl)c1/C=C/C(=O)OCC(=O)N1CCCC1=O	i	.	17%	1%	-2%	13%
c1ccc(Cn2c[n+](Cc3ccccc3)c3ccccc32)cc1	i	.	2.9µM*	-3%	10%	3.3µM*
Cc1nn(C(C)C(=O)NCc2cccc(F)c2)c(=O)c2c1sc1ccccc12 (centres undefined)	.	.	?	-9%	24%	-5%
CCc1cc2c(SCC(=O)Nc3ccc(NC(C)=O)cc3)ncnc2s1	i	.	-25%	-25%	3%	-20%
CSc1nc(SCc2ccccc2)[nH]c(=O)n1	i	.	?	-12%	-3%	-19%
CCOC(=O)N1CCN(C(=O)CN(c2ccccc2OC)S(=O)(=O)c2ccc(C)cc2)CC1	i	11%	-18%	-14%	3%	-1%
O=C(N/N=C\c1ccc(O)c([N+](=O)[O-])c1)C1COc2ccccc2O1 (centres undefined)	?	.	-3%	-2%	-5%	6%
